Measurements published in PubChem BioAssay (NCATS).
Values joined by “and” are separate entries in the source; they are usually repeats but may differ in a detail not shown here. Equal values may be shown once. Records with an inconclusive call do not appear. Active and inactive are the calls of the source. The call rests on the fitted dose curve; in most records, active means well fitted curve in the direction sought with a large enough effect; inconclusive means small, poorly fitted or top-dose-only effect, or another doubt; inactive means no such curve, though single readings can be large; an effect the other way counts as inactive or inconclusive.

Key:
[1] = target: Cellular tumor antigen p53 (Homo sapiens) (UniProt P04637); assay: Primary qHTS for small molecule compounds that upregulate eGFP-tagged delta133p53alpha (in N-terminal) cells. (AID 2060322); conditions: NCI-H358 eGFP-delta133p53alpha fluorescence, 24 h; activation: active compounds read high;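 further: series mostly up to about 56 µM; 0% = DMSO vehicle and 100% = reference activator; nearly all actives have a fitted effect of over 75% in size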
Cellular tumor antigen p53 (Homo sapiens), sequence (P04637 whole entry, looked up): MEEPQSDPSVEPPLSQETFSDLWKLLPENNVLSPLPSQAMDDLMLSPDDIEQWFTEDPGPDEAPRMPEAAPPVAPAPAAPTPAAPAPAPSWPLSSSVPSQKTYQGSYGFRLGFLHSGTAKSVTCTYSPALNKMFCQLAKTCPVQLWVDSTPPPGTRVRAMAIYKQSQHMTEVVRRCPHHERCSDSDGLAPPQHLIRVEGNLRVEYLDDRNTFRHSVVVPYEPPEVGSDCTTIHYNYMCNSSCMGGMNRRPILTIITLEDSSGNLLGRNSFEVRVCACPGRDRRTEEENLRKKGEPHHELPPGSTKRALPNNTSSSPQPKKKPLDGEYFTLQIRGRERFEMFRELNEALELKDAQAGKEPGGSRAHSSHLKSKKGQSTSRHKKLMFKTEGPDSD
Method in brief: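 NCI-H358 cells pre-induced 24 h with 10 ng/ml doxycycline to express N-terminal eGFP-delta133p53alpha, then dosed 24 h at 37C without doxycycline; fixed, Hoechst-stained, GFP intensity by laser scanning cytometry, normalized to DMSO (0%) and 57.5 uM 5-azacytidine (100%).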

[2] = target: Aldehyde dehydrogenase, mitochondrial (Homo sapiens) (UniProt P05091); assay: qHTS for Inhibitors of the Aldehyde Dehydrogenase Family (ALDH2) Primary screen (AID 2061308);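 further: plate controls were vehicle for no effect and reference inhibitor for full effect; nearly all actives have a fitted effect of over 55% in size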
[3] = target: Retinaldehyde dehydrogenase 3 (Homo sapiens) (UniProt P47895); assay: qHTS for Inhibitors of the Aldehyde Dehydrogenase Family (ALDH1A3) Primary screen (AID 2061315);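 further: plate controls were DMSO vehicle for no effect and reference inhibitor for full effect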

CC(=O)N1CCN(Cc2ccc([C@H](C)Nc3nccc(N4C(=O)OC[C@@H]4C(C)C)n3)cc2)CC1
inactive: activation [1] -16.1% | Potency [2] | Potency [3]

CN(C)CC1CCOC1(c1ccccc1)c1ccccc1 (stereo not given)
inactive: activation [1] -7% | Potency [2] | Potency [3]

CC(C)(O)CC(CO)NC(=O)CC(O)CC(=O)Cc1ccccc1 (stereo not given)
inactive: activation [1] 22.1% | Potency [2] | Potency [3]

CC(C)NC[C@H](O)COc1ccc(CCOCC2CC2)cc1
inactive: activation [1] 1.67% | Potency [2] | Potency [3]

COc1ccc2c(c1)C(=O)N(CCc1ccc(S(=O)(=O)NC(=O)NC3CCCCC3)cc1)C(=O)C2(C)C
inactive: activation [1] -11.7% and 6.33% | Potency [2] | Potency [3]
